Test results: PubChem BioAssay AID1942 (Johns Hopkins Ion Channel Center, 2009)
The whole screen tested about 2,400 compounds, of which about 580 (24%) were called active.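 The calls were made as follows: active = activity change at or above the mean plus 3 SD of buffer wells without dofetilide, per plate; inactive = the rest.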 The list is a sample of the results.

Each compound was assayed against Potassium voltage-gated channel subfamily KQT member 2 (Rattus norvegicus) (UniProt O88943) (assay: rat KCNQ2 channel activation by compounds alone, confirmation, counter-screen for hERG block protector project, cell-based, CHO, FluxOR thallium flux (AID 1942;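 also: normalized value minus buffer-control mean plus three SD of buffer wells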)). Details: CHO-KCNQ2 cells, FluxOR thallium flux fluorescence; at 10 µM; active compounds read high.
Potassium voltage-gated channel subfamily KQT member 2 (Rattus norvegicus), sequence (O88943 whole entry, looked up): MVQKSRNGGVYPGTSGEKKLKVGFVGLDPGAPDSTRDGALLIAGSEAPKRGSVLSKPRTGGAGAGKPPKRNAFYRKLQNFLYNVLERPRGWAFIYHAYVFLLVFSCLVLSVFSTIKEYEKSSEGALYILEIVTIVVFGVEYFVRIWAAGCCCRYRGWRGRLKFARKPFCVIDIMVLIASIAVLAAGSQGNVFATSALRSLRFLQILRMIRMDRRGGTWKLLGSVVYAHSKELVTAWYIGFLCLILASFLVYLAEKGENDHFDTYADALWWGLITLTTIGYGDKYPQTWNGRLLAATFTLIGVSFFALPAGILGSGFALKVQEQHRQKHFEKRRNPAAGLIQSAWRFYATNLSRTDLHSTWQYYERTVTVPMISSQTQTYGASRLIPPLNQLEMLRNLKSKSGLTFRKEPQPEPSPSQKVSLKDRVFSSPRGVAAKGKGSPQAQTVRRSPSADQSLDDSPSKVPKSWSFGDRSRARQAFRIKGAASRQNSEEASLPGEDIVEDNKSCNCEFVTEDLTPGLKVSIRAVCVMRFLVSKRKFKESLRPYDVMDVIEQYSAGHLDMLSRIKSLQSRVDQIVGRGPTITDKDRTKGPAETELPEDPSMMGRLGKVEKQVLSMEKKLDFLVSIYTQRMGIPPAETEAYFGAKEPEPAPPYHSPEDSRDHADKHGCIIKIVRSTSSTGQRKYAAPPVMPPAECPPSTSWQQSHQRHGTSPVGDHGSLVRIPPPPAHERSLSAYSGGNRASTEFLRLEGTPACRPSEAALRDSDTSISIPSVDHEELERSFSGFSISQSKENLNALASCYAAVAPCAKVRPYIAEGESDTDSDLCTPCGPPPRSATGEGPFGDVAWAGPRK

Structure (SMILES) | activity change, less the hit threshold
COc1ccc(NC(=O)CN2C(=O)S/C(=C/c3cccn3-c3ccc(C(=O)O)cc3)C2=O)cc1 | -22.6% (inactive)
COCCNC(=O)C1CC(=O)N(c2ccc(OC)cc2)C1c1ccc(OC)cc1 (configuration not stated) | -16.8% (inactive)
COCCn1c(=S)[nH]c2sc3c(c2c1=O)CCC(C)C3 (configuration not stated) | 51.5% (active)
O=C(NN1C(=O)C2C(c3ccccc3)C=CC(c3ccccc3)C2C1=O)c1ccncc1 (configuration not stated) | -42.5% (inactive)
O=C(N/N=C/c1ccsc1)C1CC1 | -15.9% (inactive)
S=C(NCCc1ccccc1)N/N=C/c1c(Cl)cccc1Cl | -18.4% (inactive)
O=C(Nc1ncc(Br)s1)C(Cc1ccccc1)n1cccc1 (configuration not stated) | -5.9% (inactive)
Cc1cc(C)cc(N(C(=O)c2cc3ccccc3oc2=O)C2C=CS(=O)(=O)C2)c1 (configuration not stated) | -12.7% (inactive)
O=C(CCCOc1ccc(Cl)cc1Cl)Nc1ccccc1C(=O)O | -39.2% (inactive)
CCCOc1ccc(CN(CCC#N)C(=S)NC(=O)c2ccccc2)cc1 | 7.3% (active)
CCOC(=O)CN1C(=O)SC(Nc2ccc(C)cc2)C1=O (configuration not stated) | -7% (inactive)
CCCCn1nnc(NC(=O)c2ccc(-c3cccc([N+](=O)[O-])c3)o2)n1 | -21.1% (inactive)
Cc1ccc(-n2ncc3c(SCC(=O)NNC(=O)c4ccco4)ncnc32)cc1 | 4.4% (active)
Cc1ccc(OCCC(=O)OC(C)C(=O)Nc2ccc(Cl)cn2)cc1 (configuration not stated) | -8.9% (inactive)
O=C(COc1ccc(Cl)cc1Cl)NC(=S)Nc1ccccc1C(=O)O | -12.7% (inactive)
CCCCNC(=O)c1onc(CSc2nc3ccccc3[nH]2)c1C(=O)NCCCC | -19% (inactive)
O=C(N/N=C/c1cccs1)C(=O)Nc1cccc(Cl)c1 | -12.5% (inactive)
Cc1cccc(NC(=O)COc2coc(CN3CCN(c4ccccc4)CC3)cc2=O)c1 | -22.1% (inactive)
CCc1ccc(NC(=S)NC(=O)c2c(-c3ccccc3Cl)noc2C)cc1 | -17.1% (inactive)
O=c1ccc(N=Nc2ccccc2)ccc1O | 87.6% (active)
Cc1ccc(C)c(NC(=O)C2C3CCCC2C3c2ccccc2)c1 (configuration not stated) | -4.2% (inactive)
COc1cccc(/C=N/n2c(SC)nnc2-c2ccccc2)c1O | 2.8% (active)
CCOC(=O)C1CCCN(C(=S)NC(=O)/C=C/c2ccc(F)cc2)C1 (configuration not stated) | -20.7% (inactive)
CN(C(=O)CSc1ncnc2sc(-c3ccccc3)cc12)C1CCS(=O)(=O)C1 (configuration not stated) | 80.2% (active)
CCc1ccc(OCC(=O)Nc2ncn[nH]2)cc1 | -16.1% (inactive)

Structure (SMILES) | activity change, less the hit threshold
O=C(NC(=S)Nc1ccccc1)c1cccs1 | 3.3% (active)
CCc1ccc(/C=N/NC(=O)c2nnn(-c3nonc3N)c2C(C)C)cc1 | -25.3% (inactive)
Cc1nn(C(=O)CNC(=O)c2ccccc2)c(C)c1C | 17.2% (active)
O=C(Nc1cccn(Cc2c(Cl)cccc2Cl)c1=O)c1ccccc1Cl | -24.1% (inactive)
CC(C)C1Cc2c(sc3[nH]c(=S)n(Cc4ccccc4)c(=O)c23)CO1 (configuration not stated) | 19.3% (active)
CCCN1Cc2cccc(C(=O)NCc3cccs3)c2C1=O | -23.8% (inactive)
O=C(CCNS(=O)(=O)c1ccc(Cl)cc1)OCC(=O)N1CCN(C(=O)c2ccco2)CC1 | -17.9% (inactive)
CCOC(=O)c1c(C)oc2cc(Br)c(OC)cc12 | -14.7% (inactive)
Cc1ccc(CNS(=O)(=O)c2ccc(C(F)(F)F)cc2)n1C | -26.5% (inactive)
O=c1[nH]c2ccc(S(=O)(=O)NCc3ccccc3)cc2[nH]1 | -14% (inactive)
C=C(C)CNC(=S)NN=C1c2ccccc2-c2ccccc21 | -7.1% (inactive)
Cc1nc2n(n1)CC(O)CS2 (configuration not stated) | -16.3% (inactive)
Cc1ccccc1NC(=O)C(=O)NNC(=O)COc1ccc2ccccc2c1 | 33.6% (active)
O=c1[nH]n2c(=O)c3c([nH]c2c1N=Nc1ccccc1)CCC3 | -11.6% (inactive)
O=C1N2CCSC2=NC1(NS(=O)(=O)c1ccccc1)C(F)(F)F (configuration not stated) | -12% (inactive)
CCCNC(=O)N1CCN(S(=O)(=O)c2ccc(C)cc2)CC1 | -17.2% (inactive)
Cc1ccccc1-n1c(SCC(=O)N(C)C2CCS(=O)(=O)C2)nnc1-c1ccncc1 (configuration not stated) | -7.7% (inactive)
COC(=O)/C=C1\S/C(=N/N=C/c2ccco2)NC1=O | -11% (inactive)
Cc1cc(=S)nc(-c2ccccn2)[nH]1 | -4.4% (inactive)
O=c1cc(CN2CCN(S(=O)(=O)c3ccc4c(c3)OCCO4)CC2)c2ccc(O)cc2o1 | -20% (inactive)
CCN(CC)C(=S)NC(=O)c1ccc(Cl)cc1Cl | 9% (active)
CSc1ccccc1-n1nnnc1SCC(=O)Nc1cc(C)ccc1C | -20.8% (inactive)
Clc1cccc(OCCCN2CCCC2)c1Cl | -9.5% (inactive)
CCCOC(=S)NC(=O)c1sc2ccccc2c1Cl | 10% (active)
O=S(=O)(Nc1ccc(O)c2ccccc12)c1ccc(F)cc1 | -19.8% (inactive)

Structure (SMILES) | activity change, less the hit threshold
COc1ccc(/C=C/C(=O)Nc2ccccc2C(=O)O)cc1 | -2.2% (inactive)
CCOc1cc(N2CCOCC2)c(OCC)cc1NC(=O)CCC1CCCC1 | 75.8% (active)
O=c1c2cc(Cl)ccc2nc(-c2ccc([N+](=O)[O-])cc2)n1O | 31.4% (active)
CC1CCCC(NC(=S)NC(=O)c2cncc(Br)c2)C1C (configuration not stated) | -12% (inactive)
CCOC(=O)c1sc2nc(C)[nH]c(=S)c2c1C | 4.9% (active)
CC(=O)Nc1ccc(NC(=O)CSc2ncc(C(=O)Nc3ccc(Cl)cc3)c(=O)n2C)cc1 | -4.1% (inactive)
Cc1csc2ncc(C(=O)N3c4ccccc4CC3C)c(=O)n12 (configuration not stated) | -9.8% (inactive)
O=C1CN(C(=O)COc2ccccc2F)c2ccccc2N1 | -18.7% (inactive)
CCOC(=O)C1=C(C)NC(=O)NC1c1cccc(OC)c1OCc1ccccc1Cl (configuration not stated) | -15.6% (inactive)
S=C(NCc1ccco1)N1CCN(c2nc(-c3ccccc3)cs2)CC1 | -24.1% (inactive)
NC(=O)Cn1nnc(-c2ccc(CN3CCCCC3)cc2)n1 | -14.8% (inactive)
COc1cccc(C(=O)CC(=O)C(=O)Nc2ccc(C)cc2Cl)c1 | 10.8% (active)
Cc1[nH]cnc1CSCCN | -10.5% (inactive)
Cc1ccc([N+](=O)[O-])c2c1C(N1CC(C)OC(C)C1)C(C)(C)O2 (configuration not stated) | -14.4% (inactive)
O=C(NC(=S)N1CCN(c2ccc(Cl)cc2[N+](=O)[O-])CC1)c1cccs1 | 2.3% (active)
CC(=O)N1CCCc2cc(S(=O)(=O)NCc3ccc(C)cc3)ccc21 | -9.9% (inactive)
COc1ccc(-c2cc(C(F)(F)F)nc(N3CCCCC3)n2)cc1OC | -16.3% (inactive)
COc1ccc(NC(=O)C(=O)NNC(=O)c2cccs2)c(OC)c1 | 30.8% (active)
COCCNC(=O)C(c1ccncc1)N(C(=O)Cn1nnc2ccccc21)c1ccc(OC)cc1 (configuration not stated) | -20.7% (inactive)
C=CCN1C(=O)C(Cc2ccc(OCC)cc2)SC1=Nc1ccc(C(=O)O)cc1 (configuration not stated) | -15.5% (inactive)
CCCCN(CCCC)C(=S)NC(=O)c1ccccc1Cl | 89.6% (active)
CCOC(=O)c1sc2nc(N3CCOCC3)c3c(c2c1N)CCN(Cc1ccccc1)C3 | 0.1% (active)
Cn1sc(NC(=O)c2cccc(Cl)c2)nc1=O | -5.4% (inactive)
COc1cc(/C=N/NC(=O)NC2CCCCC2)ccc1O | -11.5% (inactive)
O=C(/C=C/Nc1ccccc1)C(F)(F)F | -19.8% (inactive)

Structure (SMILES) | activity change, less the hit threshold
Cc1ccc(NC(=O)c2ccc3c(c2)CCN3S(C)(=O)=O)c(C)c1 | -23.2% (inactive)
Cc1cc(NC(=O)/C(C#N)=C/c2ccco2)n(-c2ccccc2)n1 | -20.2% (inactive)
CCC(C)N(C(=O)CSc1nnc(NC(C)C)s1)C1CCS(=O)(=O)C1 (configuration not stated) | -15.4% (inactive)
Cc1ccc(NC(=O)CCC(=O)OCC(F)(F)C(F)F)cc1 | -23% (inactive)
CCOC(=O)c1cccc(C(=O)Nc2nc3ccc(OC)cc3s2)n1 | -15.8% (inactive)
COc1ccc(-n2cnc3ccccc3c2=O)c([N+](=O)[O-])c1 | -12.6% (inactive)
Cc1[nH]n2c(=O)cc(C(C)C)nc2c1-c1ccccc1 | -3.3% (inactive)
O=C(NC(=S)Nc1cccc(Cl)c1N1CCOCC1)c1cccs1 | -17% (inactive)
O=C(COc1ccc2ccccc2c1Br)Nc1cccnc1 | -22.1% (inactive)
O=C(NC(=S)NNC(=O)c1cccs1)c1ccc(Br)o1 | -12.6% (inactive)
COc1cc(C2c3c(n[nH]c3C)C(=O)N2c2ccc(C)cc2)ccc1O (configuration not stated) | -19.5% (inactive)
C=CCNC(=O)c1onc(CSc2ccc(OC)cc2)c1C(=O)O | -16.5% (inactive)
O=C(NC(=S)Nc1ncc(Br)cc1Br)c1ccccc1 | -0.7% (inactive)
CN1C(=O)c2ccc(C(=O)NCc3ccccc3)cc2C1=O | -20.8% (inactive)
O=C(COc1ccccc1)Nc1ccc(F)cc1 | -28.9% (inactive)
CCOC(=O)NC(=S)Nc1ccc(C(C)(C)C)cc1 | 1% (active)
Cc1cccc(C(=O)NC(=S)N(C)C2CCCCC2)c1 | 18.5% (active)
CC(C)OC(=O)N(C)c1ccc(C(O)(C(F)(F)F)C(F)(F)F)cc1 | -9.3% (inactive)
COc1ccccc1C(=O)NNC(=S)NC(=O)c1sc2ccccc2c1Cl | 19.7% (active)
CCOc1ccc(NC(=O)c2ccc(NC(=O)CSc3nc4ccccc4c(=O)[nH]3)cc2)cc1 | -13.5% (inactive)
COc1ccc(C(=O)NNC(=O)C(=O)Nc2ccc(C)c(Cl)c2)cc1 | -0.2% (inactive)
CCSc1nc(=S)cc(C)[nH]1 | 48.7% (active)
